system: HeLa; assay: percent cells in G1 phase; higher = more G1 arrest; conditions: 10 µM; 20 h; hit class: G1-phase inhibitor
Procedure: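 HTS of 79,827 drug-like compounds at 10 uM. HeLa cells in 384-well plates were treated for 20 h, fixed, stained with Vybrant DyeCycle Green and scanned on an Acumen eX3 cytometer to give per-well cell cycle profiles (% cells in each phase). The plate Z' was 0.51. Only hits are listed: G1 hits >4 SD and S hits >5 SD from the mean.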

SMILES	percent cells in G1 phase
CNc1ccc2oc(C[C@H]3O[C@@]4(CC[C@H]3C)O[C@H]([C@H](C)C(=O)c3ccc[nH]3)[C@H](C)C[C@H]4C)nc2c1C(=O)O	84.7%
CC(C)(C)c1cc(C=C(C#N)C#N)cc(C(C)(C)C)c1O	75.1%
CNC1CC2OC(C)(C1OC)n1c3ccccc3c3c4c(c5c6ccccc6n2c5c31)C(=O)NC4 (centres undefined)	86.7%
C[C@@H]1C[C@@H]([C@H](O)CC2CC(=O)NC(=O)C2)C(=O)[C@@H](C)C1 [Cycloheximide]	77%
C/C(=C\c1ccc(Cl)cc1)[N+](=O)[O-]	69.2%
C[C@@H]1O[C@@H](O[C@H]2C[C@@H](O)[C@]3(CO)[C@H]4[C@H](O)C[C@]5(C)[C@@H](C6=CC(=O)OC6)CC[C@]5(O)[C@@H]4CC[C@]3(O)C2)[C@H](O)[C@H](O)[C@H]1O	70.1%
O=[N+]([O-])c1ccc(NCCO)c2ncccc12	69.5%
C/C=C(/C)C(=O)O[C@H]1C(C)=C2[C@H]([C@@H]1OC(=O)CCCCCCC)[C@@](C)(OC(C)=O)C[C@H](OC(=O)CCC)[C@@]1(O)[C@H]2OC(=O)[C@@]1(C)O	81.5%
C[C@@]12C(=O)OC(=O)[C@]1(C)[C@H]1CC[C@@H]2O1	70.6%

Source: the supplement of paper PMC4237247
